Screening data deposited in PubChem by The Scripps Research Institute Molecular Screening Center.
Shown are actives, neighbours in structure and some others; about 4.1% of the full set was active somewhere.
DAX1 inh-1 – DAX1 (NR0B1) inhibitors on StAR promoter, primary screen, cell-based, luminescence, SF-1 (NR5A1), full-length DAX-1; HEK293T StAR-luciferase reporter, SF-1/DAX-1 repression relief; inhibition, % at 6.8 µM; hit rate 1.1% among 370,000;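 active means inhibition above the mean over all tested compounds plus 3 SD, cut at about 3.6% in these data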;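 further: 0% = DAX-1 cells with DMSO and 100% = cells lacking DAX-1 with DMSO; higher inhibition means more luminescence from relief of DAX-1 repression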
DAX1 inh-2 – DAX1 (NR0B1) inhibitors, primary screen, cell-based, HEK293, Gal4-DAX1, luciferase luminescence. Nuclear receptor subfamily 0 group B member 1 (Homo sapiens), P51843. HEK293 Gal4-DAX1 luciferase reporter. inhibition, % at 6.75 µM. hit rate 0.99% among 340,000. AID 504766, 2011;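 active means inhibition above the mean over all tested compounds plus 3 SD, cut at about 4.2% in these data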;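 further: 0% = DAX1-transfected cells with DMSO and 100% = empty-vector control cells with DMSO; inhibition shows as a rise in luminescence from relieved DAX1 repression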
Target sequence (P51843 207-470 limits assumed): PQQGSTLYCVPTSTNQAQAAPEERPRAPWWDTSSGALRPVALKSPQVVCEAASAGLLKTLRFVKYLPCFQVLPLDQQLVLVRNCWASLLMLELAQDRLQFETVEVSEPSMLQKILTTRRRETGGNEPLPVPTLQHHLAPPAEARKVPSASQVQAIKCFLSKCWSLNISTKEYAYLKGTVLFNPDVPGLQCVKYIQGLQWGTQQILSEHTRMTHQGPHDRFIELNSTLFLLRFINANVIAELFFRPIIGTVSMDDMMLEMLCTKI
hcDAF12 agonist – H. contortus DAF-12 nuclear receptor activators, primary screen, cell-based, luminescence, HEK293, lit1-tk-luc reporter | activation, % at 6.8 µM | hit rate 1.4% among 370,000 | HEK293 hcDAF-12 lit1-tk-luc reporter; 0% DMSO, 100% Δ7-dafachronic acid;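 active means activation above the mean of all tested compounds plus 3 SD, cut at about 5.5% in these data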;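 further: 100% = response to 3 µM Δ7-dafachronic acid high control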
ssDAF12 agonist – S. stercoralis DAF-12 nuclear receptor activators, primary screen, cell-based, luminescence, HEK293, GRIP1 co-expression, lit1-tk-luc | Nuclear hormone receptor DAF-12 (Strongyloides stercoralis) | HEK293 ssDAF-12/GRIP1 lit1-tk-luc reporter; % of 3 µM dafachronic acid response | activation, % at 6.8 µM | hit rate 1% among 370,000;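 active means activation above the mean over all tested compounds plus 3 SD, cut at about 0.9% in these data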;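 further: 0% = DMSO-only wells and 100% = 3 µM delta7-dafachronic acid wells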
hgDAF12 agonist – H. glycines DAF-12 receptor agonists, primary screen, cell-based, luminescence, HEK293, GAL4 fusion, UAS-luciferase. HEK293 GAL4-hgDAF12 UAS-luciferase reporter, agonist luminescence; normalized to butyrate control. Nuclear hormone receptor DAF-12 (Heterodera glycines), GAL4 fusion. hit rate 1.8% among 370,000. activation, % at 6.8 µM. AID 687014, 2013;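 active means activation above a cutoff set at the mean of all screened compounds plus 3 SD, cut at about 10% in these data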;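 further: 0% = DMSO wells and 100% = sodium butyrate wells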
* = called active by the depositor; x = no result shown.

SMILES	DAX1 inh-1	DAX1 inh-2	hcDAF12 agonist	ssDAF12 agonist	hgDAF12 agonist
COC(=O)C1=C(NC(=O)c2ccc(Br)cc2)CCS1	0	0	3	1	5
O=C(c1ccccc1F)N1CCN(c2ccc([N+](=O)[O-])c(N3CCOCC3)c2)CC1	-1	5.8*	0	-1	3
COc1cc(NC(=O)NC2CCCCN(Cc3ccc(Cl)cc3)C2=O)cc(OC)c1 (stereo not given)	-1	x	-3	-1	-3
O=c1c2ccccc2sc2ccccc12	1	2	2	-1	2
Cc1occc1C(=O)n1nnc2ccccc21	-1	x	5.8*	-1	-2
O=C(O)c1ccc(Nc2nc3c(s2)CCCC3)cc1	0	-5	-2	-2	-9
O=C(CCc1ccccc1)N[C@H]1[C@H](OCc2ccccc2)CCC[C@@]12C(=O)N(Cc1ccccc1)c1ccc(-c3ccccn3)cc12	-1	x	0	-1	0
Cc1cc(C)nc(N2CCC(C(=O)N(C)CCc3ccccc3)CC2)n1	-2	x	-2	-1	0
O=C(OCc1cn(Cc2ccc(F)c(F)c2)nn1)N1CCCC1	0	x	0	0	-3
CCOC(=O)c1cnc2c(ccc3ccccc32)c1NCCCN(C)C	1	8.1*	2	0	13*
O=C(OCc1nc2ccccc2s1)c1cc2ccccc2oc1=O	1	x	6.2*	0.9*	4
N#CCC[C@@H]1CC[C@]2(CCCN(C(=O)c3cccnc3)C2)O1	1	x	-1	-1	4
O=C(CSCC(=O)N1CCCCC1)OCC(=O)c1c[nH]c2ccccc12	0	-1	3	1.3*	1
Cc1nc(-c2ccc(C(=O)N3CCCC3)cc2)cs1	4	-1	3	0	11*
COc1ccc(N=Nc2c(N)nn(C)c2N)cc1	3	4	1	1.2*	10
CC(=O)N1CCN(C(=O)c2ccc(CNC(=O)c3cccc(Br)c3)cc2)CC1	0	x	-2	-1	-2
O=C(NCc1cccs1)c1cc(-c2ccccc2)nc2ccccc12	-1	-1	-2	-2	-4
c1ccc(-c2cn3nc(-c4ccccc4)sc3n2)cc1	x	5.6*	x	x	x
CCCCN1CCN(C2=NC(=O)N(c3ccc(Br)cc3)C(=O)C2)CC1	0	x	1	-1	-2
O=C(c1cc2ccccc2[nH]1)N1O[C@@H]2C=C[C@H]1C2	2	2	6.2*	0	7
O=C(C1CCC1)N1CCc2cc(S(=O)(=O)N3CCN(c4ccccc4F)CC3)ccc21	0	x	-1	0	4
COc1cccc(C(=O)NCc2ccc3c(c2)OCO3)c1OC	0	0	-2	-1	-2
CCc1ccc(-c2csc3ncn(CC)c(=O)c23)cc1	0	0	-1	18*	-3
Cc1sc(N)nc1-c1ccc2c(c1)OCCO2	1	-1	1	-1	2
Cc1cc2nc(-c3ccc(SCc4ccccc4C#N)nc3)[nH]c2cc1C	0	-1	-2	-3	3
SMILES	DAX1 inh-1	DAX1 inh-2	hcDAF12 agonist	ssDAF12 agonist	hgDAF12 agonist
Nc1c(-c2ccc(Cl)cc2)nnn1-c1ccccc1	2	3	2	-1	11*
Cn1c(=O)c2[nH]c(SCC(=O)NCCc3ccc(F)cc3)nc2n(C)c1=O	0	x	0	0	-1
COc1cc(NC(=S)NCCc2ccccc2)c(OC)cc1NC(=O)C(C)C	-1	0	-2	1.9*	-1
O=Cc1ccc(/C=C2\c3ccccc3C(=O)N2c2ccccc2)o1	1	x	1	-1	0
COn1c(-c2ccc(Cl)cc2)nc2ccc(Cl)cc21	0	2	2	-1	9
O=[N+]([O-])c1cccc(OCCN2CCC(Cc3ccccc3)CC2)c1	0	5.8*	0	-2	-1
N/C(=N\OC(=O)COc1cc(Cl)c(Cl)cc1Cl)c1ccncc1	0	x	1	-1	2
COc1ccc(NC(=O)c2ccc3c(c2)n(C)c(=O)n3C)cc1	0	6.4*	-2	-2	0
NCCCC(C(=O)O)N(C(=O)OCc1ccccc1)C(=O)OCc1ccccc1 (stereo not given)	0	x	-1	-1	2
O=C(NCCNc1ccc([N+](=O)[O-])cc1)c1ccccc1Br	-1	-1	-3	-1	-1
Cc1cc(C)cc(N(CC(=O)Nc2ccc(-c3nc4ccc(C)cc4s3)cc2)S(C)(=O)=O)c1	3	-1	3	-1	10
COc1ccc(CN(CCN2CCOCC2)C(=O)c2ccc(F)cc2F)cc1OC	0	x	-1	-1	2
O=C(COc1ccc(C2SCCS2)cc1)NNC(=O)C(Cl)Cl	0	5.9*	0	0	1
NS(=O)(=O)c1cccc(NC(=O)c2cc3ccccc3o2)c1	3	1	-1	-1	5
Cc1cccc(C)c1NC(=O)CN1CCCC1	0	4.5*	-1	-1	-3
COc1ccc(Cn2ccc3ccc(-c4ccc5ccn(Cc6ccc(C#N)cc6)c5c4)cc32)cc1	-1	x	2	-1	4
COc1ccc(-n2cc(C(=O)c3ccccc3O)cn2)cc1	4	0	5	0	11*
CC(=O)Nc1cccc(-c2csc(Nc3cc(C)ccn3)n2)c1	4	1	0	-1	11*
C=CCOc1ccc(/C=C(\C#N)C(=O)Nc2ccccn2)cc1OC	0	4.7*	-1	-1	-1
Cc1csc(NC(=O)Cn2nc(C)c([N+](=O)[O-])c2C)n1	0	3	1	2.9*	1
Cn1c(CNC2CCCCC2)nc2ccccc21	0	0	1	0	0
CCC(=NCCc1ccc(OC)c(OC)c1)c1ccccc1O	-1	6.1*	0	0	2
